High-throughput results deposited in PubChem BioAssay by National Center for Advancing Translational Sciences (NCATS).
In the library only some 19% were active in any assay of this set; here they are far more common.
HT1080 IDH1KD tx: kills HT-1080 cells with IDH1 knockdown; 2% of 360,000 active; Potency, µM (series often up to 46.1 µM), hits mostly cytotoxic; HT-1080 IDH1 knockdown viability, ATP luminescence, 48 h
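Viability of IDH1-knockdown HT-1080 fibrosarcoma cells was assessed by CellTiter-Glo after 48 h at 37 °C with titrated compound; concentration-effect curves were classified by fit quality and response size.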
KB-3-1 tox: kills parental KB-3-1 adenocarcinoma cells. 1.4% of 400,000 active. Potency, µM (highest dose often 46.1 µM), actives largely listed as cytotoxic. KB-3-1 viability, CellTiter-Glo ATP luminescence, 72 h; further: nearly all actives have a fitted effect of over 60% in size
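KB-3-1 parental drug-naive adenocarcinoma cells in DMEM/10% FBS, incubated 72 h at 37 C with pin-transferred compounds across a concentration series. Viability by CellTiter-Glo luminescence; concentration-response curves fitted after normalization.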
KB-V1 MDR tox: KB-V1 MDR subline cytotoxicity; KB-V1 MDR cells viability, CellTiter-Glo, 72 h; Potency, µM (doses to about 46.1 µM), usual class: cytotoxic; 3.4% of 400,000 active; further: nearly all actives have a fitted effect of over 60% in size
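Compound-treated KB-V1 multidrug-resistant cells, 72 h, 37 degrees C; viability by CellTiter-Glo. Fitted qHTS curves give the values.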
HT1080NT lethal: kills 2HG-producing HT-1080-NT fibrosarcoma cells; Potency, µM (highest dose often 46.1 µM), most hits filed as cytotoxic; AID 686970; HT-1080-NT fibrosarcoma viability, CellTiter-Glo ATP luminescence, 48 h; 1.6% of 360,000 active;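 further: NT is the 2HG producing partner of a matched IDH1 knockdown line; nearly all actives have a fitted effect of over 55% in size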
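Viability by CellTiter-Glo luminescence after 48 h compound exposure at 37C of HT-1080-NT cells (750/well, RPMI, 5% FBS). % activity scaled between DMSO wells and medium-only wells, then curve-fitted and categorized by curve class.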
TDP1 cell noCPT: qHTS for Inhibitors of human tyrosyl-DNA phosphodiesterase 1 (TDP1): qHTS in cells in absence of CPT; DT40 Tdp1-/- hTDP1 cells, no CPT, ATP luminescence, 48 h; Potency, µM (series often up to 46.2 µM), actives largely listed as inhibitors; 15% of 420,000 active; AID 686978, 2013; further: nearly all actives have a fitted effect of over 55% in size
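Growth kinetics read by CellTiter-Glo luminescence after ≥48 hr at 37 °C. Cells: DT40 Tdp1-/- stably carrying human TDP1, 400 per well, compound exposure in the absence of CPT (DMSO vehicle).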
DT40 TDP1 CPT: DT40-hTDP1 cell growth loss with CPT. chicken DT40 Tdp1-/-;hTDP1 cells + 20 nM CPT, ATP luminescence, 48 h. Potency, µM (top dose mostly 46.2 µM), usual class: inhibitors. 12% of 420,000 active; further: nearly all actives have a fitted effect of over 55% in size
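Cell growth measured by CellTiter-Glo luminescence after a minimum 48 h, 37 C compound exposure with 20 nM CPT in Tdp1-knockout DT40 cells stably expressing hTDP1, seeded 400/well; qHTS titration format.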
A number is an active result; i = inactive; ? = inconclusive; nt = no result shown; ! = a repeat was not active; [ ] = remark or other dose. The call rests on the fitted dose curve; in most records, active means well fitted curve in the direction sought with a large enough effect; inconclusive means small, poorly fitted or top-dose-only effect, or another doubt; inactive means no such curve, though single readings can be large; an effect the other way counts as inactive or inconclusive.

SMILES	HT1080 IDH1KD tx	KB-3-1 tox	KB-V1 MDR tox	HT1080NT lethal	TDP1 cell noCPT	DT40 TDP1 CPT
O=c1[nH]c(=S)c2n[nH]nc2[nH]1	nt	i	?	nt	i	i
CC1(C(=O)NCc2ccc3c(c2)OCO3)CCN1C(=O)CCc1ccc(Cl)cc1Cl (configuration not stated)	?	i	i	i	14.6µM	20.6µM
O=C(NC(=S)Nc1ccc(S(=O)(=O)N2CCCC2)cc1)C1CC1	i	i	?	i	?	?
COc1ccc(-c2csc(NC(=O)c3ccc(S(=O)(=O)N4CCc5ccccc5C4)cc3)n2)cc1	?	?	i	i	?	i
O=C(NCc1ccccc1)N1CCC(n2cnc3cc(F)ccc32)CC1	i	i	i	i	i	i
O=C(CCl)Nc1cc(S(=O)(=O)N2CCCCCC2)ccc1Cl	?	13µM	12µM	23µM	2.6µM	3.7µM
O=C(Cc1ccccc1)Nc1ccc(-c2nnc(-c3ccco3)o2)cc1	?	i	i	?	i	i
O=C1C2Sc3[nH]c(=O)sc3C(c3cc([N+](=O)[O-])ccc3O)C2C(=O)N1c1ccccc1 (configuration not stated)	i	i	i	i	i	i
Cc1ccc(/C=C/c2nc3ccccc3s2)s1	?	?	i	i	i	i
CN(Cc1ccccc1)C(=S)Nc1ccc(OC(F)F)cc1	i	i	15µM	i	?	i
CCC(=O)c1ccc(OCC(=O)N(CC)CC(=O)Nc2ccccc2OC)cc1	i	i	16.4µM	i	i	i
COC(=O)c1cccc(Nc2cc(C)nc(-c3ccccc3O)n2)c1	?	?	?	i	16µM	?
O/N=C(/C[n+]1csc2ccccc21)c1ccccc1	nt	?	i	nt	1.1µM	1.1µM
CN(CC(=O)NCc1ccccc1Cl)S(=O)(=O)c1ccc2c(c1)c(=O)n(C)c(=O)n2C	nt	i	i	nt	i	i
CC1CCC2(CC1)NC(=O)N(CC(=O)NCc1ccc(Cl)cc1)C2=O (configuration not stated)	i	i	i	i	?	i
COC(=O)C1=C(C)N(C(C)C)C(=O)C1(NC(=O)c1ccc(C(C)(C)C)cc1)C(F)(F)F (configuration not stated)	nt	i	i	nt	?	?
O=C(c1ccc(S(=O)(=O)Cc2cc(F)ccc2F)c([N+](=O)[O-])c1)N1CCOCC1	?	i	i	?	7.3µM	6.5µM
Cc1ccccc1C(=O)c1cccn1CC(=O)NCCCc1ccccc1	i	i	i	i	i	?
O=C(c1ccc(Cl)cc1)N(c1ccccn1)C1CCCCC1	i	i	?	i	26µM	i
COc1ccc(-n2ncc3c2ncn2nc(-c4ccc(Cl)cc4Cl)nc32)cc1	nt	nt	nt	nt	i	i
C=CCc1cc(OC)ccc1OCCOCCN1CCc2ccccc2C1	?	i	?	?	?	?
O=C1CCc2cc(S(=O)(=O)Nc3cccc(Br)c3)ccc2N1	nt	i	i	nt	nt	nt
Cc1csc(NC(=O)C2CCN(S(=O)(=O)c3ccccc3F)CC2)n1	i	i	14.6µM	i	25.9µM	?
CCN(Cc1ccccc1OC)CC1CCCN(CCc2cccc(OC)c2)C1 (configuration not stated)	?	i	i	i	?	15µM
CCCCCN1C(=O)Cn2c(nc3ccccc3c2=O)C1C (configuration not stated)	i	i	i	i	?	i
SMILES	HT1080 IDH1KD tx	KB-3-1 tox	KB-V1 MDR tox	HT1080NT lethal	TDP1 cell noCPT	DT40 TDP1 CPT
Cc1nnc(-c2ccccc2)c(=O)n1/N=C/c1c(O)ccc2ccccc12	?	?	2.9µM	?	5.2µM	4.1µM
CCOc1ccc(/C(O)=C/C(=O)C(=O)Nc2ccc(S(=O)(=O)NC(C)=O)cc2)cc1	i	i	i	i	i	26µM
CCCCC(=O)N(C)c1c(CC)nc2c(OCC3CCCCC3)cccn12	?	?	26µM	?	21µM	?
CC(C)=CC(=O)Nc1ccccc1C(N)=O	i	i	i	i	i	i
COc1cc(OC)c(C2Nc3cccc4cccc(c34)N2)c(OC)c1	i	i	i	i	15µM	21µM
CC(C)(C)c1ccc(-c2nc3cc(NC(=O)c4cccc(Br)c4)ccc3o2)cc1	nt	i	?	nt	4.6µM	?
O=C(CCc1nnc(Cc2ccc(-c3ccccc3)cc2)o1)NCCc1cccnc1	i	i	i	i	18µM	?
Cc1cnc(NC(=O)C2(C)CCN2C(=O)C(C)C)s1 (configuration not stated)	?	i	i	i	i	i
Cc1cccc(C(=O)OCC(=O)N(C)c2ccccc2)c1C	i	i	i	i	?	i
CC1CCN(S(=O)(=O)c2ccc(C(=O)N3CCCC(C(F)(F)F)C3)cc2)CC1 (configuration not stated)	i	?	?	i	?	18.4µM
CCCCC(=O)N(C)c1c(CC)nc2c(OCCC3CCCCC3)cccn12	?	i	?	?	16µM	?
CS(=O)(=O)N1CCC(C(=O)N2CCN(c3ccccc3F)CC2)CC1	i	i	i	i	i	i
COc1cc(Br)c(CC(=O)NO)cc1OC	i	nt	nt	i	i	i
COc1ccccc1C(=O)CSc1nccn1C	i	i	i	?	16.4µM	?
Cc1ccc(OCCC(=O)OCC(=O)N2CCN(S(=O)(=O)c3ccc(C)cc3C)CC2)cc1	i	i	i	i	?	?
CC(=O)c1c(C)[nH]c(C(=O)OCC(=O)c2ccc(Br)cc2)c1C	i	?	i	i	18µM	?
CCS(=O)(=O)N1CCN(c2ccc(C(=O)N3CCOCC3)cc2[N+](=O)[O-])CC1	i	i	i	i	i	i
CC(C)NC[C@H](O)c1ccc(O)c(O)c1	i	i	?	i	8.41µM!	4.73µM!
Cc1ccc(S(=O)(=O)N2CCN(C(=O)c3ccc(N4CCC(C)CC4)c([N+](=O)[O-])c3)CC2)cc1	i	i	18µM	i	?	?
Cc1c(Cl)cccc1NC(=O)C1CCN(c2ncnc3c2nc2n3CCCCC2)CC1	nt	nt	nt	nt	i	?
O=C(c1ccc(Br)cc1)N(c1ccccn1)C1CCCCC1	i	i	?	i	15µM	?
Cc1ccc2c(c1)nnn2C1CCN(CC(=O)Nc2ccc(F)cc2)CC1	i	i	i	i	21µM	?
NC1=C(Br)C(=O)c2ncccc2C1=O	3.26µM	2.59µM	3.66µM	3.26µM	1.64µM	0.651µM
CCOc1ccccc1N1CCN(C(=O)c2cccs2)CC1	i	i	i	i	i	i
COc1ccc(Nc2cc(C(=O)NCCCN(C)C3CCCCC3)c3ccccc3n2)cc1	nt	i	i	nt	21µM	15µM
COc1ccccc1CCNC(=O)c1cc2c(=O)n3cccc(C)c3nc2n1C	nt	nt	nt	nt	i	i
